These results are taken from PubChem BioAssay (Tox21).

SMILES strings stand for the structures. Inconclusive results are not listed. A call without a number means that no potency is given here. Activity calls are given as the source filed them. Calls follow the shape of the dose curve; as a rule, active = well fitted curve in the direction sought with a large enough effect in the repeat runs; inconclusive = weak or mixed curves; inactive = no such curve, though single readings can be large; an effect the other way counts as inactive or inconclusive.
Also: nearly all actives have a fitted effect of over 50% in size.

The nature of the first test: qHTS RealTime-Glo MT Cell Viability Assay in HepG2 cells - 16 hour (AID 1224885). The following applies: RealTime-Glo luminescence; series mostly up to 76.8 µM. The procedure, abridged: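 Viability was tracked continuously by NanoLuc luminescence from prosubstrate reduced by living HepG2 cells, at successive time points over 40 h of compound exposure. Cells with reagent were preincubated 5 h at 37 °C before compound addition.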
With `Cc1ccc([N+](=O)[O-])cc1N`, the Potency result is “inactive”. Still for that read-out and setting: next, `CCOC(=O)CC(=O)OCC`: “inactive”; `OCC(O)CS` (configuration not stated): “inactive”; `Cc1ccc(Cl)cc1`: “inactive”. On to `O=c1n(CCCN2CCN(c3cccc(Cl)c3)CC2)nc2ccccn12`, for which the Potency result was “inactive”.

In the case of `Nc1cccc(N)n1`, the Potency result was “inactive”.

As for `CC1(C)C(=O)N(Cl)C(=O)N1Cl`, the Potency entry is “inactive”. On the same count and under the same terms, next, `Cc1nnc(NS(=O)(=O)c2ccc(N)cc2)s1`: “inactive”. The same measure, in the same setting: the same measure for `CS(=O)(=O)c1ccc(Cl)cc1`: “inactive”; for `Cc1ccccc1C=O`: “inactive”; for `N#CCC(=O)O`: “inactive”.

On to `OCc1ccc(Cl)cc1Cl`, for which the Potency entry was “inactive”.

The next test in a line: qHTS RealTime-Glo MT Cell Viability Assay in HEK293 cells - 24 hour (AID 1224886). Also: top concentration of the series differs between compounds. Conditions: RealTime-Glo luminescence; series mostly up to 76.8 µM. The procedure, abridged:
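Viability tracked continuously by luminescence as live cells reduce a prosubstrate for NanoLuc; HEK293 cells preincubated 5 h, compound-treated at 37 C, and read at 0, 8, 16, 24, 32 and 40 h.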
(In general: In qHTS, concentration-response curves come from the screen itself.)
For the compound `CCCCC(=O)O`, the Potency result is “inactive”. On the same count and under the same terms, the same measure for `CC(O)CNCC(C)O` (configuration not stated): “inactive”.

`CC(C)c1ccc(C(C)C)cc1`: the Potency entry was “inactive”.

On to `NC1CCCCC1N` (configuration not stated), for which the Potency entry is “inactive”. On the same count and under the same terms, next, `CCCOCC(C)O` (configuration not stated): “inactive”. With `Cc1ccc(C)c(S(=O)(=O)O)c1`, the Potency entry is “inactive”. In the case of `CCCCCCCCO`, the Potency entry was “inactive”.

For the compound `O=C1C(N(CO)C(=O)NCO)N(CO)C(=O)N1CO` (configuration not stated), the Potency result is “inactive”.

With `COc1ccc(N)c(OC)c1`, the Potency entry is “inactive”. On to `O=C(Cl)c1ccc(C(=O)Cl)cc1`, for which the Potency entry was “inactive”. As to `CC(=O)OC(C)(C)C1CC=C(C)CC1` (configuration not stated), the Potency entry is “inactive”. The same measure, in the same setting: next, `CC(=O)OCCC(C)C`: “inactive”; `CO[Si](CCCNCCN)(OC)OC`: “inactive”; `CCn1cc(C(=O)O)c(=O)c2cc3c(cc21)OCO3`: “inactive”. Same read-out and setting: next, `CC1(C)[C@@H](O[C@H]2O[C@H](C(=O)O)[C@@H](O)[C@H](O)[C@H]2O[C@@H]2O[C@H](C(=O)O)[C@@H](O)[C@H](O)[C@H]2O)CC[C@]2(C)[C@H]3C(=O)C=C4[C@@H]5C[C@@](C)(C(=O)O)CC[C@]5(C)CC[C@@]4(C)[C@]3(C)CC[C@@H]12`: “inactive”.
